In the library only some 3.2% were active in any assay of this set; here they are far more common.
PNC assembly inh – perinucleolar compartment assembly inhibition; PC3M PTB-GFP, PNC prevalence imaging, 16 h; active compounds read low; activity change (PNC), negative = inhibition, % at 10 µM; 140,000 compounds, 3.1% hits;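 active = readout at or below -70, meaning at least 70% loss of cells showing the perinucleolar compartment, a nuclear body marking cancer cells; inconclusive = readout between -30 and a set limit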
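PC3M cells stably expressing PTB-GFP, 750–1000 cells/well, treated 16 h at 37 °C with compound (23 nl of library stock), in duplicate. After paraformaldehyde fixation and Hoechst stain, imaged at 20x; PNC prevalence scored by image analysis.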
12-hLO inh – blocks human 12-lipoxygenase activity; P18054; purified 12-hLO, xylenol orange hydroperoxide absorbance; Potency, µM (top dose mostly 57.1 µM), hits mostly inhibitors; 150,000 compounds, 0.12% hits; also: nearly all actives have a fitted effect of over 55% in size
Target sequence (P18054 whole entry, looked up): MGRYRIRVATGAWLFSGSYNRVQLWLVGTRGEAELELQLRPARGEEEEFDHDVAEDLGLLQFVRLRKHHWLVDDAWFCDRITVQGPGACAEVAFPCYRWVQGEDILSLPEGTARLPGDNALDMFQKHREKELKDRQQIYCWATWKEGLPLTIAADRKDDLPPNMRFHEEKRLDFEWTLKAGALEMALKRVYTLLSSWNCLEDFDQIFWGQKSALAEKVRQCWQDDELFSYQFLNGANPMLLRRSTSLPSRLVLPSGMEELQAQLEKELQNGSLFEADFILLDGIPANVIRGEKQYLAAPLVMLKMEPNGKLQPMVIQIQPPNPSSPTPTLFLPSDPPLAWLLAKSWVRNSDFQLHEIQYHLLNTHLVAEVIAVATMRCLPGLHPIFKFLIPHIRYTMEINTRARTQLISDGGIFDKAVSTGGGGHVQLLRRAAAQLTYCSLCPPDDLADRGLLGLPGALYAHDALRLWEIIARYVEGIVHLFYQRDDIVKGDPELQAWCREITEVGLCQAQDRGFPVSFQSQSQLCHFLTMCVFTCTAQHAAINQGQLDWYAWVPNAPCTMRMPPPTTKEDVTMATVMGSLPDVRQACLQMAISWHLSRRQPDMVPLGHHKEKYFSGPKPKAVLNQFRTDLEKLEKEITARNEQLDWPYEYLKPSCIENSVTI
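Hydroperoxide formation by human 12-lipoxygenase from 40 uM arachidonic acid was followed colorimetrically via ferric-xylenol orange complex, using the 573/405 nm absorbance ratio. Enzyme concentration was 150 nM, with 30 min reaction at room temperature.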
15-hLO-2 inh – blocks human 15-lipoxygenase 2 activity. purified 15hLO-2, xylenol orange hydroperoxide absorbance. Potency, µM (top dose mostly 57.1 µM), most hits filed as inhibitors. 110,000 compounds, 0.56% hits. AID 881; also: nearly all actives have a fitted effect of over 60% in size
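Read-out: hydroperoxide product oxidises ferrous iron, measured as xylenol orange complex via the 573-to-405 nm absorbance ratio after 30 min. Reaction: 50 nM enzyme, 15 min compound preincubation, 45 uM arachidonic acid, 90 min RT, Hepes pH 7.5 with Triton X-100.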
Hits are given with their value; [ ] = dose if it differs, or a comment. Unless noted, calls follow the shape of the dose curve; as a rule, active = well fitted curve in the direction sought with a large enough effect; inconclusive = small, poorly fitted or top-dose-only effect, or another doubt; inactive = no such curve, though single readings can be large; an effect the other way counts as inactive or inconclusive.

What do the screens show for `O=C(OCCO)c1ccccc1O`?
12-hLO inh: inactive[0.00818 µM]; 15-hLO-2 inh: inactive[0.0915 µM]

Results for O=C(Nc1nccs1)C12CC3CC(C1)CC(C(=O)Nc1nccs1)(C3)C2 ?
PNC assembly inh: -88; 12-hLO inh: inactive; 15-hLO-2 inh: inactive

Results for COc1cccc(C2=NOC(C(=O)NCc3ccc(F)cc3)C2)c1 (stereo unspecified) ?
PNC assembly inh: inactive; 12-hLO inh: inactive; 15-hLO-2 inh: inactive

How did Cc1occc1-c1n[nH]c(=S)n1CC(C)C do in these assays?
PNC assembly inh: -93.5; 12-hLO inh: inactive

What do the screens show for `Cc1ccc(S(=O)(=O)N2CCc3nc(-c4ccccc4)c4c(c3C2)CO[C@@H](C)C4)cc1`?
12-hLO inh: inactive[11.4 µM]

What do the screens show for `CCOC(=O)c1cc(NC(=O)OC)c(C)nc1C`?
PNC assembly inh: inactive; 12-hLO inh: inactive; 15-hLO-2 inh: inactive

Results for O=C1c2ccccc2C(=O)C12OC2c1ccc(Cl)cc1 (stereo unspecified) ?
PNC assembly inh: inactive; 12-hLO inh: inconclusive

What do the screens show for `N#Cc1nc(COc2ccccc2F)oc1N1CCCCCC1`?
PNC assembly inh: inactive; 12-hLO inh: inactive; 15-hLO-2 inh: inactive

What do the screens show for `CCc1ccc2nc(N3C(=O)C(O)=C(C(=O)c4ccco4)C3c3cccs3)sc2c1` (stereo unspecified)?
PNC assembly inh: -100.0; 12-hLO inh: inactive

How did CN(c1ccc(C(=O)N2CCN(Cc3ccc4c(c3)OCO4)CC2)cc1)S(=O)(=O)c1ccccc1 do in these assays?
PNC assembly inh: inactive; 12-hLO inh: inactive; 15-hLO-2 inh: inactive

How did Cc1nnc(NC(=O)CSc2nnc(Cc3cccn3C)n2C)s1 do in these assays?
PNC assembly inh: -95; 12-hLO inh: inactive; 15-hLO-2 inh: inactive

What do the screens show for `O=c1[nH]c(=S)[nH]c2c1CN(CCCN1CCOCC1)CN2`?
12-hLO inh: inactive[11.4 µM]; 15-hLO-2 inh: inactive[11.4 µM]

What do the screens show for `COC(=O)C1=C(C(=O)OC)[C@@H]2N(C)c3ccc(OC)cc3[C@@]23C[C@@H](C(=O)OC)N(S(=O)(=O)c2ccc(C#N)cc2)C3=N1`?
12-hLO inh: inactive[11.4 µM]

What do the screens show for `CCCCC(=O)NC1=NC(=O)C(C)(C)S1`?
PNC assembly inh: inactive; 12-hLO inh: inactive; 15-hLO-2 inh: inactive

What do the screens show for `COc1ccc(N2C(N)=C(C#N)C(c3ccsc3)C3=C2CCCC3=O)c(OC)c1` (stereo unspecified)?
PNC assembly inh: -109; 12-hLO inh: inactive

How did Cc1cccc(C)c1C(=NCCCN(C)C)c1ccccc1 do in these assays?
PNC assembly inh: inactive; 12-hLO inh: inactive

What do the screens show for `CNS(=O)(=O)c1ccc(C)c(S(=O)(=O)NC)c1`?
PNC assembly inh: inactive; 12-hLO inh: inactive

What do the screens show for `C=C(C)CN1C(=O)c2ccccc2C1=O`?
PNC assembly inh: inconclusive; 12-hLO inh: inactive; 15-hLO-2 inh: inactive

How did COc1ccc(S(=O)(=O)N(Cc2ccccc2)Cc2nc(-c3ccccc3)no2)cc1 do in these assays?
PNC assembly inh: inactive; 12-hLO inh: inactive; 15-hLO-2 inh: inactive

Results for Cc1cccc(C(=O)Oc2ccc(/C=N/NC(=O)c3ccccc3O)cc2)c1 ?
PNC assembly inh: inactive; 12-hLO inh: inactive

Results for O=C(CN(c1ccccc1)S(=O)(=O)c1ccccc1)N1CCN(Cc2ccc3c(c2)OCO3)CC1 ?
PNC assembly inh: -88; 12-hLO inh: inactive; 15-hLO-2 inh: inactive[2.29 µM]

How did O=C(N/N=C/c1ccc(O)cc1)c1nc(-c2ccccc2)n(-c2ccccc2)n1 do in these assays?
PNC assembly inh: -100.1; 12-hLO inh: inactive

What do the screens show for `NC(=O)NC(N)=O`?
12-hLO inh: inactive; 15-hLO-2 inh: inactive

What do the screens show for `COCCn1c(=O)c(-c2ccc(Cl)cc2)nc2cnc(N(C)C)nc21`?
15-hLO-2 inh: inactive

How did CCOC(=O)N1CCN(S(=O)(=O)c2ccc(OCC(=O)OC)c(C)c2)CC1 do in these assays?
PNC assembly inh: -84; 12-hLO inh: inactive; 15-hLO-2 inh: inactive

How did Cc1cc(C)c(S(=O)(=O)n2c([N+](=O)[O-])cnc2C)c(C)c1 do in these assays?
PNC assembly inh: inactive; 12-hLO inh: inactive

What do the screens show for `O=C(c1ccco1)N1c2ccccc2Sc2ccccc21`?
PNC assembly inh: inactive; 12-hLO inh: inactive

What do the screens show for `Cc1ccc(C(=O)CSc2nnc(-c3ccco3)o2)o1`?
PNC assembly inh: inconclusive; 12-hLO inh: inactive; 15-hLO-2 inh: inactive

Source: PubChem BioAssay
